Where “and” joins values, the source holds several entries; their conditions need not be identical. Identical values can stand only once. The campaign covered roughly 220,000 compounds. About 16,000 (7.3%) were called active. Where a call stands in place of a potency, no number is given. About 25% were inconclusive and are not listed. This is one part of a sample in which actives are shown more often than they occur. Values without a mark were called inactive. Calls follow the shape of the dose curve; as a rule, active = well fitted inhibition curve with a large enough effect (not every such curve was filed as active); inconclusive = small, poorly fitted or top-dose-only effect, or another doubt; inactive = no such curve, though single readings can be large or run the other way.
Potency is read from the fitted curve at half-maximal effect.

The test deals with Aldehyde dehydrogenase 1A1 (Homo sapiens) (UniProt P00352). The test is described as follows: qHTS Assay for Inhibitors of Aldehyde Dehydrogenase 1 (ALDH1A1). Particulars: Purified ALDH1A1, NADH fluorescence, propionaldehyde substrate; series mostly up to 75.3 µM.
Aldehyde dehydrogenase 1A1 (Homo sapiens), sequence (P00352 whole entry, looked up): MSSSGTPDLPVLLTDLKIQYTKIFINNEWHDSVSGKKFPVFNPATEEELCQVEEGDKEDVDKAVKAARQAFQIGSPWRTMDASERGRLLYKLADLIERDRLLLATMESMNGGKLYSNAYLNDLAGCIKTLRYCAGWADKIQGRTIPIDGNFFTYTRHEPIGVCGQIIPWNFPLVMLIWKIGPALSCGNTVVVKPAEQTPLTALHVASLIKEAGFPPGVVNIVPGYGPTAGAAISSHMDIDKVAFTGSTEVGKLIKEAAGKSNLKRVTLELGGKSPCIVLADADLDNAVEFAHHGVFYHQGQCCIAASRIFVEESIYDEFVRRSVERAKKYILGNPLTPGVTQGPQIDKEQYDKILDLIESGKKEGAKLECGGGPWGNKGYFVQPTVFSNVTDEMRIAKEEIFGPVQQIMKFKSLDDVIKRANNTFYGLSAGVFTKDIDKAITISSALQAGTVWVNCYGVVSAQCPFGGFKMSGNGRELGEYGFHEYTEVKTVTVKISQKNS
As to `CC(C)n1c(=O)c(C=Nc2ccc(Br)cc2)c(O)n(Cc2ccco2)c1=O`, the Potency is 14.1 µM (active). Same read-out and setting: as for `COc1ccc2c3c1O[C@H]1C[C@@H](O)C=C[C@@]31CCN(C)C2`, the entry is “inactive”; as for `O=c1oc2ccccc2c(O)c1C(c1ccccc1O)c1c(O)c2ccccc2oc1=O`, “inactive”; as for `CC1CCCCN1Cc1cccnc1` (stereo not given), “inactive”. On the same count and under the same terms, under `COc1ccc(C(=O)C2CCCN(Cc3ccc(C)s3)C2)cc1OC` (stereo not given) stands “inactive”. As for `CC(C)(O)c1[se]c2ccccc2c1I`, the Potency result was “inactive”. Still for that read-out and setting: under `Cc1ccsc1C(=O)C1CCCN(Cc2ccc(O)cc2)C1` (stereo not given) stands “inactive”; under `O=Cc1cn(Cc2ccc(F)cc2Cl)c2ccccc12`, 3.16 µM (active).

As to `Cc1ccc(-c2nn(CCC#N)cc2C(=O)O)cc1C`, the Potency result is “inactive”. The same measure, in the same setting: under `CN(C)c1ccc(/C=C2\CC3C4CC=C5CC(O)CCC5(C)C4CCC3(C)C2=O)cc1` (stereo not given) stands “inactive”. Still for that read-out and setting: under `CC[C@H]1CN2CCc3cc(OC)c(OC)cc3[C@@H]2C[C@@H]1C[C@H]1NCCc2cc(OC)c(OC)cc21` stands “inactive”. The same measure, in the same setting: as for `Cc1cccc(N2C(=O)NC(=O)/C(=C\c3cnn(-c4ccccc4)c3)C2=O)c1`, the figure is 7.08 µM (active).

`Cc1cc(-c2ccc(N)c(C)c2)ccc1N`: the Potency is 28.2 µM (active).

With `O=C(OCC(=O)c1cccs1)C1=COCCO1`, the Potency is 14.1 µM (active). For `CN(C)CCCN=Cc1c(O)n(Cc2ccco2)c(=O)[nH]c1=O`, the Potency entry was “inactive”. Take `Cc1ccc(-c2cc(C(=O)N3CCC4(CC3)OCCO4)no2)cc1`: the Potency result is “inactive”. On the same count and under the same terms, under `CCOC(=O)CC1=C(C(=O)OCC)C2(C(=O)N1)C(C(=O)OC)=C(N)Oc1ccccc12` (stereo not given) stands “inactive”; under `CCCC[N+]1(C)C2CC(OC(=O)C(CO)c3ccccc3)CC1C1OC12` (stereo not given), “inactive”. Still for that read-out and setting: under `C=CCSSCC=C` stands 6.31 µM (active); under `COc1cc2c(cc1OC)[C@@H]1C(=O)c3ccc(O)c(CC=C(C)C)c3OC1CO2` (stereo not given in full), “inactive”. In the case of `COc1cc(C(=S)N2CCOCC2)ccc1O`, the Potency is 18.9 µM (active). Still for that read-out and setting: as for `c1ccc2sc(C3CCCNC3)nc2c1` (stereo not given), the entry is “inactive”.

For `C/C(=C\C=C/[C@@H](C)C(=O)O)[C@H]1CN[C@H](C(=O)O)[C@@H]1CC(=O)O`, the Potency result was “inactive”. Take `O=C(O)C1C2CCC(O2)C1C(=O)O` (stereo not given): the Potency result was “inactive”. `COc1ccc(CCn2c(O)c(C=NC3CC3)c(=O)[nH]c2=O)cc1OC`: the Potency entry is “inactive”.

As to `CCOC(=O)C1CN(C)CCC1=O` (stereo not given), the Potency result is “inactive”.

For `CN(C)c1nc(N(C)C)nc(N(C#N)CCCl)n1`, the Potency is 6.31 µM (active). Still for that read-out and setting: as for `CC(C)(c1ccc(OC[C@@H]2CO2)cc1)c1ccc(OC[C@H]2CO2)cc1`, the entry is “inactive”.

Regarding `ClC(Cl)(Cl)c1ccccc1`, the Potency entry was “inactive”. For `C=CCN1CCC23c4c5ccc(O)c4O[C@H]2C(=O)CC[C@@]3(O)C1C5` (stereo not given in full), the Potency result was “inactive”.

For the compound `CC(=O)NC(=O)NC(C)Cc1ccccc1` (stereo not given), the Potency entry is “inactive”. Still for that read-out and setting: under `CC12CN3CC(C)(CN(C1)C3c1cccs1)C2` (stereo not given) stands “inactive”.

As to `CN(C)C(=O)Oc1cc(=O)n2c3c(cccc13)CCC2`, the Potency result is “inactive”. The same measure, in the same setting: as for `c1ccc2sc(SNC3CCCCC3)nc2c1`, the figure is 0.794 µM (active); as for `CCOC(=O)c1ncn2c1[C@@H]1CCCN1C(=O)c1cc(OC)ccc1-2`, “inactive”; as for `c1ccc(CN2CC[C@@]3(CCCNC3)C2)cc1`, “inactive”.

Regarding `CCOC(=O)C1=C(C)OC(N)=C(C(=O)OC)C12C(=O)Nc1ccc(Br)cc12` (stereo not given), the Potency entry is “inactive”.

`CCCn1c(C(=O)c2ccccc2OC)nc2ccccc21`: the Potency entry was “inactive”. `Cc1cc(C)cc(NC(=S)NC2CC3CCCC(C2)N3Cc2cccs2)c1` (stereo not given): the Potency result was “inactive”. On the same count and under the same terms, as for `NC[C@H](O)c1ccc(O)cc1`, the entry is “inactive”. The same measure, in the same setting: as for `N#CC1=C(N)Oc2c(c(=O)oc3ccccc23)C1c1ccccc1OC(=O)c1cccs1` (stereo not given), the entry is “inactive”; as for `CCC/C(=N\O)c1c[nH]c2ccccc12`, “inactive”; as for `CC(C)CC(C)Nc1ccc(Nc2ccccc2)cc1` (stereo not given), 14.1 µM (active).

As to `Cc1cccc([C@H](C)c2cnc[nH]2)c1C`, the Potency result is “inactive”. On the same count and under the same terms, as for `C1CC[C@H]([C@@]23C[C@H](C[C@H]4CCCN[C@H]42)[C@@H]2CCCCN2C3)NC1`, the entry is “inactive”.

For the compound `O=C(CSC1c2ccccc2-c2ccccc21)N/N=C/c1ccccc1`, the Potency entry was “inactive”. On the same count and under the same terms, under `CCOC(=O)C(O)(c1ccc(N=Cc2ccccc2O)c(C)c1)C(F)(F)F` (stereo not given) stands “inactive”; under `O=C1NC(=O)N(c2ccc(F)cc2)C(=O)/C1=C/c1ccc2c(c1)CCCN2Cc1ccccc1`, 0.158 µM (active); under `CCOCCc1c(O)[nH]c(=S)[nH]c1=O`, “inactive”. Same read-out and setting: as for `c1ccc(C2NCc3ccccc3-n3cccc32)cc1` (stereo not given), the entry is “inactive”; as for `CCCOC(=O)C1C2c3ccccc3C(c3ccccc32)C1C(=O)O` (stereo not given), “inactive”; as for `CCN(CC)P(=O)(Oc1cccc(C)c1)N(CC)CC`, “inactive”. The same measure, in the same setting: as for `CN(C)/C=C(\C=[N+](C)C)c1[nH]ncc1[N+](=O)[O-]`, the entry is “inactive”. Turning to `C=CCN1C(=O)C2(C(C(=O)OCC)=C(N)Oc3c2c(=O)oc2ccccc32)c2ccccc21` (stereo not given), the Potency is 0.398 µM (active).

In the case of `Cc1ccc(S(=O)(=O)O[C@H]2CN3CCC2CC3)cc1`, the activity, negative = inhibition was 4.24% [at 13.5 µM].

As for `CNC(C)[C@@H](O)c1ccccc1` (stereo not given in full), the Potency entry was “inactive”. For `CC[N+](CC)(CC)CCCCCCCCCC[N+](CC)(CC)CC`, the Potency result was “inactive”.

Regarding `CCCCCCCCCCCCCC(=O)O[C@@H]1[C@@H](C)[C@@]2(O)[C@@H](C=C(CO)C[C@]3(O)C(=O)C(C)=C[C@@H]23)[C@@H]2C(C)(C)[C@]12OC(C)=O`, the Potency result is “inactive”. On the same count and under the same terms, as for `ClC(Cl)=C(Cl)C(Cl)=C(Cl)Cl`, the entry is “inactive”. Still for that read-out and setting: under `COC(=O)CN1C(=O)C2(C(C(=O)OC)=C(N)Oc3ccccc32)C2=C1CC(C)(C)CC2=O` (stereo not given) stands 1 µM (active); under `CC(=O)c1c(O)c(C)c(O)c(Cc2c(O)c3c(c(C(=O)/C=C/c4ccccc4)c2O)OC(C)(C)C=C3)c1O`, 17.8 µM (active) and 14.1 µM (active); under `O=C(CN1CCCC1=O)NCCc1ccccc1`, “inactive”.

Regarding `CC(=O)Cc1ccc(OC(C)C)cc1`, the Potency entry was “inactive”. Still for that read-out and setting: as for `NCC(O)c1ccc(O)cc1` (stereo not given), the entry is “inactive”. Same read-out and setting: as for `CCCCC(=O)N/N=C/c1c(O)n(CC)c(=S)n(CC)c1=O`, the entry is “inactive”; as for `CC(=O)CC(C)C`, 12.6 µM (active). Still for that read-out and setting: under `CC(C(=O)Nc1ccc(Cl)cc1Cl)N1CC=C(c2ccccc2)CC1` (stereo not given) stands “inactive”; under `CO[C@@H]1C[C@@H](C[C@H]2CC[C@H](C)[C@@H]([C@@H](C)C(=O)O)O2)O[C@]2(O[C@](C)([C@H]3CC[C@@](C)(C4OC([C@H]5O[C@@](O)(CO)[C@H](C)C[C@@H]5C)C[C@@H]4C)O3)C[C@H]2C)[C@@H]1C` (stereo not given in full), “inactive”.

Consider `CN(C)C1C(=O)C(C(N)=O)=C(O)[C@@]2(O)C(=O)C3=C(O)c4c(O)cccc4[C@@](C)(O)C3C[C@@H]12` (stereo not given in full), for which the Potency result was “inactive”. On the same count and under the same terms, under `CN1CCN(C(=O)O[C@@H]2c3nccnc3C(=O)N2c2ccc(Cl)cn2)CC1` stands “inactive”; under `Fc1ccc(C(OCCN2CCN(C/C=C\c3ccccc3)CC2)c2ccc(F)cc2)cc1`, “inactive”.

With `COC(=O)c1ccc2[se]c(CC3CCCCC3)c(I)c2c1`, the Potency entry is “inactive”. On the same count and under the same terms, as for `CC1(C)C(c2ccccc2)=NC(c2cccnc2)=[N+]1[O-]`, the entry is “inactive”; as for `COC1=C[C@]23CCCN2CCc2cc4c(cc2[C@@H]3[C@@H]1O)OCO4`, “inactive”; as for `O=C1C2(Cl)C3(Cl)C4(Cl)C(Cl)(Cl)C5(Cl)C3(Cl)C1(Cl)C5(Cl)C24Cl` (stereo not given), “inactive”. Same read-out and setting: as for `Cn1c(O)c(C=NCCCC(=O)O)c(=O)n(C)c1=O`, the entry is “inactive”. The same measure, in the same setting: under `CCc1cccc2c(C#N)cn(CC(=O)N3CCOCC3)c12` stands “inactive”; under `CCN1C[C@]2(COC)C(O)C[C@H](OC)[C@@]34C5C[C@]6(O)C(OC)C(O)[C@](OC(C)=O)(C5C6OC(=O)c5ccccc5)C(C(OC)C23)C14` (stereo not given in full), “inactive”. `CC(=O)Nc1ccccc1C(=O)OCC(=O)c1cccc2ccccc12`: the Potency entry is “inactive”. Regarding `C[C@@H]1C[C@@H]2O[C@H]2/C=C\C=C\C(=O)Cc2c(Cl)c(O)cc(O)c2C(=O)O1`, the Potency entry is “inactive”. Same read-out and setting: under `O=C(C1CC(=O)N(C2CCCC2)C1)N1CCC2(CC1)OCCO2` (stereo not given) stands “inactive”. Same read-out and setting: as for `CCOc1ccc(C2SCC(=O)Nc3c2c(C)nn3C2CCOC(C)(C)C2)cc1` (stereo not given), the entry is “inactive”. As to `CC[N+]1(C)CCCC(OC(=O)C(O)(c2ccccc2)c2ccccc2)C1` (stereo not given), the Potency result is “inactive”. Still for that read-out and setting: as for `C[C@H]1CC[C@@]2(NC1)O[C@@H]1C[C@H]3[C@@H]4CC=C5C[C@@H](O)CC[C@]5(C)[C@@H]4CC[C@]3(C)[C@@H]1[C@@H]2C`, the entry is “inactive”; as for `COc1ccc(C2=NOC(COC(=O)c3ccc4ccccc4n3)C2)cc1` (stereo not given), 5.62 µM (active). `CC(=O)c1c(O)c(C)c(O)c(Cc2c(O)c3c(c(C(=O)/C=C\c4ccccc4)c2O)OC(C)(C)C=C3)c1O`: the Potency was 22.4 µM (active). `COC(=O)N(c1ccc(OC)cc1)P1(=S)OCCC(C)O1` (stereo not given): the Potency was 2.24 µM (active).

In the case of `c1ccc2sc(N3CCNCC3)nc2c1`, the Potency entry is “inactive”.

Turning to `O=C(NCC(c1cccnc1)N1CCN(c2ccccc2)CC1)Oc1ccccc1` (stereo not given), the Potency entry is “inactive”.

Take `O=C1NC(=O)C(CCc2ccccn2)(Cc2cccc(Cl)c2Cl)C(=O)N1c1ccc(Br)cc1` (stereo not given): the Potency result is “inactive”. Same read-out and setting: as for `ClCCBr`, the entry is “inactive”; as for `NCC[Se][Se]CCN`, 3.55 µM (active); as for `COC1=C[C@@H]2[C@@H]3Cc4ccc(OC)c(O)c4[C@]2(CCN3C)CC1=O`, “inactive”. Regarding `CCN1C[C@@]2(COC)CC[C@H](OC)[C@]34[C@@H]1[C@]1(OCO[C@@]15C[C@@H](OC)C1C[C@H]3[C@H]5[C@@H]1OC)[C@H](O)[C@@H]24`, the Potency entry was “inactive”. Same read-out and setting: as for `O=C1C2CCN(CC2)C1(CO)CO`, the entry is “inactive”.

The values are drawn from PubChem BioAssay AID1030 (National Center for Advancing Translational Sciences (NCATS), 2008).
